# Source: the supplement of paper PMC9135407
# “And” between values parts separate entries of the source, which are not always exact repeats. Identical values can stand only once. Counter-ions that a name gives are not always drawn. Out of some 5,800 compounds screened, about 620 (11%) showed activity. The full list was thinned out, with actives kept by preference. Values without a mark were called inactive.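 The calls were made as follows: active = score above a cut-off or among the top three wells of a plate; in these data no inactive exceeds 0.85.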
# System: primary human hepatic stellate cells (donor 1)
# Test: scaled lipid accumulation score (0 = DMSO-like, 1 = nortriptyline-like); higher = stronger HSC inactivation (lipid re-accumulation), active = hit call of the paper
# Conditions: 48 h
# [1] = library stock concentration: 1 mM
# [2] = library stock concentration: 3.33 mM
# [3] = library stock concentration: 10 mM
# [4] = library stock concentration: 5.1 mM
smiles,measurement,setting,value
CCCCCCCC/C=C\CCCCCCCC(=O)OC[C@@H](COP(O)(O)=S)OC,scaled lipid accumulation score,[1],0.084
NC(=NN=Cc1ccc(-c2cccc([N+](=O)[O-])c2)o1)N[N+](=O)[O-] [ERK Inhibitor III],scaled lipid accumulation score,[2],≤ 0
Cn1c2c(c3ccccc31)CCNCC2,scaled lipid accumulation score,[3],0.326
COc1cccc(C2(O)CCCCC2CN(C)C)c1 (stereo unspecified) [Tramadol HCl],scaled lipid accumulation score,library stock concentration: 7.6 mM,≤ 0
COc1cccc(C2(O)CCCCC2CN(C)C)c1 (stereo unspecified) [Tramadol],scaled lipid accumulation score,[3],0.009
COc1cccc(C2(O)CCCCC2CN(C)C)c1 (stereo unspecified) [Tramadol hydrochloride],scaled lipid accumulation score,library stock concentration: 6.7 mM,≤ 0
COc1ccc(CCN)cc1OC [Homoveratrylamine],scaled lipid accumulation score,[3],0.046
C=CCN1C[C@H](C(=O)N(CCCN(C)C)C(=O)NCC)C[C@@H]2c3cccc4[nH]cc(c34)C[C@H]21 [Cabergoline],scaled lipid accumulation score,library stock concentration: 4.4 mM,0.368
CCN1C[C@]2(COC)CC[C@H](O)[C@@]34C5C[C@@H]6[C@@H](OC)C[C@](O)(C(CC23)C14)C5[C@H]6OC(C)=O (stereo partly specified) [Condelphine],scaled lipid accumulation score,,≤ 0
COc1cc2c(c(OC)c1OC)-c1ccc(O)c(=O)cc1[C@@H](N)CC2 [Trimethylcolchicinic acid],scaled lipid accumulation score,,0.074
O=C(NC(COc1ccc2[nH]c(=O)[nH]c2c1)c1ccccc1)c1cccn(Cc2ccc(F)c(F)c2)c1=O (stereo unspecified),scaled lipid accumulation score,library stock concentration: 80 uM,≤ 0
same,scaled lipid accumulation score,library stock concentration: 400 uM,≤ 0
same,scaled lipid accumulation score,library stock concentration: 2 mM,≤ 0
same,scaled lipid accumulation score,[3],≤ 0
COc1cc([C@@H]2c3cc4c(cc3[C@H](O)[C@H]3COC(=O)[C@H]23)OCO4)cc(OC)c1OC [Podofilox],scaled lipid accumulation score,library stock concentration: 4.8 mM,0.201
same,scaled lipid accumulation score,[3],0.419
COc1cc([C@@H]2c3cc4c(cc3[C@H](O)[C@H]3COC(=O)[C@H]23)OCO4)cc(OC)c1OC [Podophyllotoxin],scaled lipid accumulation score,,≤ 0
same,scaled lipid accumulation score,[3],0.288
C/C=C(\C)C(=O)N[C@@H](c1ccccc1)[C@@H](O)C(=O)O[C@H]1C[C@@]2(O)[C@@H](OC(=O)c3ccccc3)[C@@H]3[C@]4(OC(C)=O)CO[C@@H]4C[C@H](O)[C@@]3(C)C(=O)[C@H](OC(C)=O)C(=C1C)C2(C)C [Cephalomannine],scaled lipid accumulation score,[2],≤ 0
same,scaled lipid accumulation score,[3],≤ 0
O=C(CCCN1CCC2(CC1)C(=O)NCN2c1ccccc1)c1ccc(F)cc1 [Spiperone] [listing 1 of 2 here],scaled lipid accumulation score,,0.119
same,scaled lipid accumulation score,[4],0.399
same,scaled lipid accumulation score,[3],≤ 0
O=C(NCCN1CCC2(CC1)C(=O)NCN2c1ccccc1)c1ccc2ccccc2c1,scaled lipid accumulation score,[1],≤ 0
O=C(CCCN1CCC2(CC1)C(=O)N(Cc1cccc(F)c1)CN2c1ccccc1)c1ccc(F)cc1.O=C(O)/C=C\C(=O)O [3'-Fluorobenzylspiperone maleate],scaled lipid accumulation score,[3],0.967 (active)
O=C(CCCN1CCC2(CC1)C(=O)NCN2c1ccccc1)c1ccc(F)cc1 [Spiperone] [listing 2 of 2 here],scaled lipid accumulation score,[4],0.939 (active)
O=C(CCCN1CCC2(CC1)C(=O)NCN2c1ccccc1)c1ccc(F)cc1 [Spiperone hydrochloride],scaled lipid accumulation score,[3],0.74 and 0.784
CC(N)c1cccc(Cl)c1Cl (stereo unspecified),scaled lipid accumulation score,[3],0.208
O=C(O)c1ccc2[nH]cc(CCCCN3CC=C(c4ccccc4)CC3)c2c1 [Carmoxirole hydrochloride],scaled lipid accumulation score,[3],0.073
CN1C2CC(O)CC1C1OC12 (stereo unspecified) [Scopine],scaled lipid accumulation score,[2],≤ 0
same,scaled lipid accumulation score,[3],≤ 0
CCCCCCCCCCCCCCCC(=O)OCC(COP(=O)([O-])OCC[N+](C)(C)C)OC(C)=O (stereo unspecified),scaled lipid accumulation score,[1],0.014
C=C(C)[C@@H]1[C@H]2OC(=O)[C@@H]1[C@]1(O)C[C@H]3O[C@]34C(=O)O[C@H]2[C@]14C.CC(C)(O)[C@@H]1[C@H]2OC(=O)[C@@H]1[C@]1(O)C[C@H]3O[C@]34C(=O)O[C@H]2[C@]14C [Picrotin - Picrotoxinin],scaled lipid accumulation score,[3],≤ 0
c1cncc(C2=NCCC2)c1 [Myosmine],scaled lipid accumulation score,,≤ 0
CC(=O)OCC1=C(C(=O)[O-])N2C(=O)[C@@H](NC(=O)CCC[C@@H](N)C(=O)[O-])[C@H]2SC1.[Zn+2] [Cephalosporin C zinc salt],scaled lipid accumulation score,[3],0.329
COc1cc2c3cc1Oc1c(OC)c(OC)cc4c1[C@@H](Cc1cccc(c1)Oc1ccc(c(O)c1)C[C@@H]3N(C)CC2)N(C)CC4 [Berbamine hydrochloride],scaled lipid accumulation score,[3],≤ 0
COc1ccc(C[C@H]2NC[C@H](O)[C@H]2OC(C)=O)cc1 [Anisomycin] [listing 1 of 3 here],scaled lipid accumulation score,,1.05 (active)
COc1ccc(C[C@H]2NC[C@H](O)[C@H]2OC(C)=O)cc1 [Anisomycin] [listing 2 of 3 here],scaled lipid accumulation score,[3],1.39 (active)
COc1ccc(C[C@@H]2NC[C@@H](O)[C@@H]2OC(C)=O)cc1 [Anisomycin],scaled lipid accumulation score,library stock concentration: 18.8 mM,0.899 (active)
COc1ccc(C[C@H]2NC[C@H](O)[C@H]2OC(C)=O)cc1 [Anisomycin] [listing 3 of 3 here],scaled lipid accumulation score,[3],0.806
O[C@@H]1CCCC[C@H]1N1CCC(c2ccccc2)CC1 [L(-)-vesamicol hydrochloride],scaled lipid accumulation score,,≤ 0
CC(C)(C)NCC(O)COc1cccc2[nH]c(C#N)cc12 (stereo unspecified) [Cyanopindolol hemifumarate],scaled lipid accumulation score,[3],0.049
CC(C)[C@@H]1NC(=O)[C@H](C)OC(=O)[C@@H](C(C)C)NC(=O)[C@@H](C(C)C)OC(=O)[C@H](C(C)C)NC(=O)[C@H](C)OC(=O)[C@@H](C(C)C)NC(=O)[C@@H](C(C)C)OC(=O)[C@H](C(C)C)NC(=O)[C@H](C)OC(=O)[C@@H](C(C)C)NC(=O)[C@@H](C(C)C)OC1=O [Valinomycin],scaled lipid accumulation score,library stock concentration: 4.5 mM,0.447
CC1=NN=C(c2ccc(N)cc2)c2cc3c(cc2C1)OCO3,scaled lipid accumulation score,[3],≤ -0.07 and ≤ -0.006
CC[C@H](C)[C@H]1O[C@]2(C=C[C@@H]1C)C[C@@H]1C[C@@H](C/C=C(\C)[C@@H](O[C@H]3C[C@H](OC)[C@@H](O[C@H]4C[C@H](OC)[C@@H](O)[C@H](C)O4)[C@H](C)O3)[C@@H](C)/C=C/C=C3\CO[C@@H]4[C@H](O)C(C)=C[C@@H](C(=O)O1)[C@]34O)O2.CO[C@H]1C[C@H](O[C@H]2[C@H](C)O[C@@H](O[C@@H]3/C(C)=C/C[C@@H]4C[C@@H](C[C@]5(C=C[C@H](C)[C@@H](C(C)C)O5)O4)OC(=O)[C@@H]4C=C(C)[C@@H](O)[C@H]5OC/C(=C\C=C\[C@@H]3C)[C@]54O)C[C@@H]2OC)O[C@@H](C)[C@@H]1O [Avermectin b1],scaled lipid accumulation score,[3],≤ 0
CC[C@H](C)[C@H]1O[C@]2(C=C[C@@H]1C)C[C@@H]1C[C@@H](C/C=C(\C)[C@@H](O[C@H]3C[C@H](OC)[C@@H](O[C@H]4C[C@H](OC)[C@@H](O)[C@H](C)O4)[C@H](C)O3)[C@@H](C)/C=C/C=C3\CO[C@@H]4[C@H](O)C(C)=C[C@@H](C(=O)O1)[C@]34O)O2.CO[C@H]1C[C@H](O[C@H]2[C@H](C)O[C@@H](O[C@@H]3/C(C)=C/C[C@@H]4C[C@@H](C[C@]5(C=C[C@H](C)[C@@H](C(C)C)O5)O4)OC(=O)[C@@H]4C=C(C)[C@@H](O)[C@H]5OC/C(=C\C=C\[C@@H]3C)[C@]54O)C[C@@H]2OC)O[C@@H](C)[C@@H]1O [Abamectin],scaled lipid accumulation score,library stock concentration: 2.3 mM,0.027 and ≤ 0
CC[C@H](C)[C@H]1O[C@]2(C=C[C@@H]1C)C[C@@H]1C[C@@H](C/C=C(\C)[C@@H](O[C@H]3C[C@H](OC)[C@@H](O[C@H]4C[C@H](OC)[C@@H](O)[C@H](C)O4)[C@H](C)O3)[C@@H](C)/C=C/C=C3\CO[C@@H]4[C@H](O)C(C)=C[C@@H](C(=O)O1)[C@]34O)O2.CO[C@H]1C[C@H](O[C@H]2[C@H](C)O[C@@H](O[C@@H]3/C(C)=C/C[C@@H]4C[C@@H](C[C@]5(C=C[C@H](C)[C@@H](C(C)C)O5)O4)OC(=O)[C@@H]4C=C(C)[C@@H](O)[C@H]5OC/C(=C\C=C\[C@@H]3C)[C@]54O)C[C@@H]2OC)O[C@@H](C)[C@@H]1O [Avermectin B1],scaled lipid accumulation score,,≤ 0
O=C1C=CC[C@@H]2[C@H]3CCCN4CCC[C@@H](CN12)[C@@H]34 [Sophocarpine],scaled lipid accumulation score,[2],≤ 0
same,scaled lipid accumulation score,[3],≤ 0
CCCCC/C=C\C/C=C\C/C=C\C/C=C\CCCC(=O)NCCOP(=O)(O)O [Arachidonoyl Ethanolamide Phosphate],scaled lipid accumulation score,[1],≤ 0
"C/C(=C\c1csc(C)n1)[C@@H]1C[C@@H]2O[C@]2(C)CCC[C@H](C)[C@H](O)[C@@H](C)C(=O)C(C)(C)[C@@H](O)CC(=O)O1 [Epothilone B (EPO906, Patupilone)]",scaled lipid accumulation score,[2],≤ 0
same,scaled lipid accumulation score,[3],≤ 0
CCCCC/C=C\C/C=C\C/C=C\C/C=C\CCCC(N)=O [Arachidonamide],scaled lipid accumulation score,[1],≤ -0.021
CCCCC/C=C\C/C=C\C/C=C\C/C=C\CCCC(N)=O [Arachidonoyl amide],scaled lipid accumulation score,[1],≤ 0
CN1[C@@H]2CC[C@H]1C[C@@H](OC1c3ccccc3CCc3ccccc31)C2 [Deptropine citrate],scaled lipid accumulation score,,0.266
CN1[C@H]2C[C@H](OC(=O)[C@H](CO)c3ccccc3)C[C@@H]1[C@@H](O)C2,scaled lipid accumulation score,[3],≤ 0
CN1[C@@H]2CC[C@H]1C[C@@H](OC(c1ccccc1)c1ccccc1N)C2 (stereo partly specified) [Aminobenztropine],scaled lipid accumulation score,[3],0.656
CN1C2CCC1CC(OC(c1ccc(F)cc1)c1ccc(F)cc1)C2.Cl (stereo unspecified),scaled lipid accumulation score,[3],1.29 (active)
CN1C2CCC1CC(OC(c1ccccc1)c1ccc(Cl)cc1)C2.Cl (stereo unspecified),scaled lipid accumulation score,[3],1.07 (active)
COc1cc(C(=O)OC2CC3CCC(C2)N3C)ccc1O (stereo unspecified) [Fillalbin],scaled lipid accumulation score,,≤ 0
CN1[C@H]2C[C@H](OC(=O)[C@H](CO)c3ccccc3)C[C@@H]1[C@@H](O)C2 [Anisodamine],scaled lipid accumulation score,[3],0.076
